In PubChem BioAssay (NCI) one finds growth data, which are given here for nine molecules.

Some test systems named below: SR leukemia; RPMI-8226 leukemia; OVCAR-8 ovarian; OVCAR-5 ovarian; OVCAR-4 ovarian; SK-OV-3 ovarian; IGROV1 ovarian; OVCAR-3 ovarian; HS 578T breast; NCI/ADR-RES ovarian; T-47D breast; BT-549 breast; MDA-MB-435 melanoma; MCF7 breast; HCT-116 colon; HCC-2998 colon; KM12 colon; SW-620 colon.
Holding throughout (experiment): NCI-60 one-dose screen, 48 h (100 = growth as untreated, 0 = no growth, -100 = all killed)
Common to all, as to settings: 10 µM unless noted

Compounds without any hit were thinned out: in the full panel of roughly 83,000, 20% have a hit.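 Interpretation: 100, growth as untreated; towards 0, rising growth inhibition; 0, no net growth; 0 to -100, cell death. Compounds scoring below 10 were considered active.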 Unmarked numbers belong to inactive results. Activity calls are given as the source filed them.

For the molecule `COc1cc(C2C3=C(COC3=O)N(CCO)c3cc4c(cc32)OCCO4)cc(OC)c1OC` (stereo not drawn), the growth in the test with SR leukemia is 1.09% (active); with RPMI-8226 leukemia, 21.9%; in the test on OVCAR-8 ovarian it was 6.75% (active); with OVCAR-5 ovarian, 41.5%; in the test on OVCAR-4 ovarian it was 24.9%; in the test on SK-OV-3 ovarian, 5.64% (active). Further, the growth in the test with IGROV1 ovarian was 4.17% (active); in the test with OVCAR-3 ovarian, -55.6% (active); in the test with HS 578T breast it was -4.92% (active); in the test on NCI/ADR-RES ovarian it was 48.2%; with T-47D breast, 67.2%; with BT-549 breast, -4.33% (active). The growth in the test on MDA-MB-435 melanoma was -32.8% (active); in the test on MCF7 breast, 11.2%; in the test with HCT-116 colon it was 0.547% (active); in the test with HCC-2998 colon, -0.511% (active); in the test with KM12 colon, -28.6% (active).

For `COc1ccc(C2=CN3CC=CCC3CC2=O)cc1` (stereo not drawn), the growth in the test on SR leukemia was 90.3%; in the test on RPMI-8226 leukemia, 97.9%; in the test on OVCAR-8 ovarian, 91%; with OVCAR-5 ovarian it was 106%; in the test on OVCAR-4 ovarian, 109%; with SK-OV-3 ovarian, 106%. For the same molecule, the growth in the test with IGROV1 ovarian was 111%; in the test on OVCAR-3 ovarian, 102%; in the test with HS 578T breast, 98.3%; in the test on NCI/ADR-RES ovarian it was 107%; with T-47D breast, 90.6%; in the test on BT-549 breast it was 90.7%. In addition, the growth in the test with SW-620 colon was 101%; with MCF7 breast, 105%; in the test with HCT-116 colon, 93.1%; in the test on HCC-2998 colon, 100%; in the test on KM12 colon it was 104%.

In the case of `COc1cc2c(c(OC)c1OC)C(=O)CC(c1cccc(NC(=O)c3ccccc3Br)c1)O2` (stereo not drawn), the growth in the test with SR leukemia was 68.4%; with RPMI-8226 leukemia, 58.2%; in the test on OVCAR-8 ovarian it was 80.1%; with OVCAR-5 ovarian, 117%; in the test on OVCAR-4 ovarian, 90%; in the test with SK-OV-3 ovarian, 108%. Further, the growth was 102% with IGROV1 ovarian; 96.4% with OVCAR-3 ovarian; 79.5% in the test on HS 578T breast; 91.3% with NCI/ADR-RES ovarian; 65.7% in the test with T-47D breast; 98.7% in the test with BT-549 breast. Moreover, the growth is 92.5% in the test on MDA-MB-435 melanoma; 78.2% with MCF7 breast; 75.6% with HCT-116 colon; 106% in the test with HCC-2998 colon; 103% with KM12 colon.

Take `Cc1ccc(/C=C(\C#N)C(=O)Nc2ncc(Cc3cc(Cl)ccc3Cl)s2)o1`: the growth was 90.1% in the test on SR leukemia; 49.3% in the test with RPMI-8226 leukemia; 49.8% with OVCAR-8 ovarian; 69.6% in the test with OVCAR-5 ovarian; 1.2% (active) with OVCAR-4 ovarian; 62% in the test with SK-OV-3 ovarian. Also, the growth in the test with IGROV1 ovarian is 71.7%; in the test on OVCAR-3 ovarian it was 75.4%; in the test on HS 578T breast, 13%; in the test on NCI/ADR-RES ovarian it was 52.5%; in the test with T-47D breast, 51.1%; in the test with BT-549 breast, 65.4%. Further, the growth in the test on SW-620 colon was 53.4%; in the test on MCF7 breast, 49.6%; with HCT-116 colon, 54.4%; with HCC-2998 colon it was 29.7%; with KM12 colon it was 27%.

`O=C(O)CCCc1cnc2c3sccc3nc(SCc3c(Cl)cccc3Cl)n12`: the growth is 23.9% with SR leukemia; 51.6% in the test on RPMI-8226 leukemia; 63.7% in the test on OVCAR-8 ovarian; 80.5% in the test with OVCAR-5 ovarian; 59.7% in the test with OVCAR-4 ovarian; 36.5% in the test with SK-OV-3 ovarian. Further, the growth is 54.1% in the test on IGROV1 ovarian; 7.34% (active) in the test with OVCAR-3 ovarian; 39.5% in the test on HS 578T breast; 45.7% in the test on NCI/ADR-RES ovarian; 24.9% in the test on T-47D breast; 44.8% in the test with BT-549 breast. Further, the growth is 27.3% with SW-620 colon; 26.5% in the test with MCF7 breast; 21.7% in the test with HCT-116 colon; 81.1% in the test with HCC-2998 colon; 21.7% with KM12 colon.

Regarding `C/C(C=O)=C\c1ccc2c(c1)OCO2`, the growth was 109% in the test with SR leukemia; 96.7% with RPMI-8226 leukemia; 106% in the test with OVCAR-8 ovarian; 110% with OVCAR-5 ovarian; 109% with OVCAR-4 ovarian; 105% in the test with SK-OV-3 ovarian. In addition, the growth in the test on IGROV1 ovarian was 116%; with OVCAR-3 ovarian, 132%; in the test on HS 578T breast, 115%; in the test with NCI/ADR-RES ovarian it was 107%; in the test with T-47D breast, 117%; with BT-549 breast it was 114%. Further, the growth with SW-620 colon was 118%; with MCF7 breast, 102%; in the test with HCT-116 colon, 108%; in the test with HCC-2998 colon it was 108%; with KM12 colon, 110%.

Take `CCOC(=O)C1=C(C)N=C2SC=C(c3ccccc3)N2[C@H]1c1cn[nH]c1-c1ccc(Cl)cc1`: the growth with SR leukemia was -31.2% (active); with RPMI-8226 leukemia it was -8.38% (active); in the test on OVCAR-8 ovarian, 50.9%; with OVCAR-5 ovarian, 108%; in the test on OVCAR-4 ovarian, 55.6%; in the test with SK-OV-3 ovarian, 62.5%. Moreover, the growth was -24.4% (active) in the test with IGROV1 ovarian; 22.5% with OVCAR-3 ovarian; 45.6% with HS 578T breast; 69.4% with NCI/ADR-RES ovarian; 38.8% in the test with T-47D breast; 34.1% with BT-549 breast. Further, the growth was 49.4% in the test on MDA-MB-435 melanoma; 21.7% with MCF7 breast; 18.5% with HCT-116 colon; 109% in the test with HCC-2998 colon; 59.4% in the test with KM12 colon.

Regarding `C[N+](C)(C/C=C/c1ccccc1)Cc1ccccc1`, the growth in the test with SR leukemia was 97.7%; in the test with RPMI-8226 leukemia, 123%; in the test with OVCAR-8 ovarian it was 107%; in the test with OVCAR-5 ovarian, 81.2%; in the test on OVCAR-4 ovarian, 97.4%; in the test with SK-OV-3 ovarian, 107%. In addition, the growth in the test on IGROV1 ovarian was 94.5%; in the test on OVCAR-3 ovarian it was 96.4%; in the test on HS 578T breast, 106%; in the test with NCI/ADR-RES ovarian it was 99.1%; in the test on T-47D breast, 94.4%; in the test on BT-549 breast, 96.1%. Moreover, the growth is 100% in the test on SW-620 colon; 100% in the test with MCF7 breast; 95.5% in the test on HCT-116 colon; 95.8% in the test with HCC-2998 colon; 95.4% in the test with KM12 colon.

With `CN(Cc1cnc2nc(N)nc(N)c2n1)c1c(Cl)cc(C(=O)NC(CCC(=O)O)C(=O)O)cc1Cl` (stereo not drawn), the growth was 42.4% in the test on SR leukemia; 45.3% with RPMI-8226 leukemia; 17.8% with OVCAR-8 ovarian; 48.7% in the test with OVCAR-5 ovarian; 55.1% in the test on OVCAR-4 ovarian; 56.3% in the test with SK-OV-3 ovarian. The growth in the test with IGROV1 ovarian is 28.3%; in the test with OVCAR-3 ovarian, 48.1%; in the test on HS 578T breast, 66.1%; in the test with NCI/ADR-RES ovarian, 35.1%; in the test with T-47D breast it was 53.2%; in the test on BT-549 breast, 21.9%. For the same molecule, the growth with MDA-MB-435 melanoma was 25.7%; in the test with MCF7 breast, 19.2%; in the test on HCT-116 colon, 18.9%; in the test on HCC-2998 colon, 20.9%; in the test on KM12 colon, 29.6%.
